Screening data deposited in PubChem by The Scripps Research Institute Molecular Screening Center.
This is a sample that favours compounds with a hit; in the whole collection about 2.5% have one here.
ULK1 inh – inhibitors of human ULK1 kinase; inhibition, % at 5.96 µM; O75385; AlphaScreen Atg13 phosphorylation by ULK1, luminescence; hit rate 1.9% among 30,000; AID 1259251; in the data active means inhibition above about 43%;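 further: 0% = median of compound wells and 100% = no enzyme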
ASK1 primary – human ASK1 kinase inhibition, primary screen | inhibition, % at 7.44 µM | hit rate 0.99% among 22,000 | AID 1159602 | AlphaScreen MKK6 phosphorylation by ASK1, luminescence | Q99683; in the data active means inhibition above about 35%;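 further: 0% = median of compound wells and 100% = no enzyme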
Target sequence (Q99683 whole entry, looked up): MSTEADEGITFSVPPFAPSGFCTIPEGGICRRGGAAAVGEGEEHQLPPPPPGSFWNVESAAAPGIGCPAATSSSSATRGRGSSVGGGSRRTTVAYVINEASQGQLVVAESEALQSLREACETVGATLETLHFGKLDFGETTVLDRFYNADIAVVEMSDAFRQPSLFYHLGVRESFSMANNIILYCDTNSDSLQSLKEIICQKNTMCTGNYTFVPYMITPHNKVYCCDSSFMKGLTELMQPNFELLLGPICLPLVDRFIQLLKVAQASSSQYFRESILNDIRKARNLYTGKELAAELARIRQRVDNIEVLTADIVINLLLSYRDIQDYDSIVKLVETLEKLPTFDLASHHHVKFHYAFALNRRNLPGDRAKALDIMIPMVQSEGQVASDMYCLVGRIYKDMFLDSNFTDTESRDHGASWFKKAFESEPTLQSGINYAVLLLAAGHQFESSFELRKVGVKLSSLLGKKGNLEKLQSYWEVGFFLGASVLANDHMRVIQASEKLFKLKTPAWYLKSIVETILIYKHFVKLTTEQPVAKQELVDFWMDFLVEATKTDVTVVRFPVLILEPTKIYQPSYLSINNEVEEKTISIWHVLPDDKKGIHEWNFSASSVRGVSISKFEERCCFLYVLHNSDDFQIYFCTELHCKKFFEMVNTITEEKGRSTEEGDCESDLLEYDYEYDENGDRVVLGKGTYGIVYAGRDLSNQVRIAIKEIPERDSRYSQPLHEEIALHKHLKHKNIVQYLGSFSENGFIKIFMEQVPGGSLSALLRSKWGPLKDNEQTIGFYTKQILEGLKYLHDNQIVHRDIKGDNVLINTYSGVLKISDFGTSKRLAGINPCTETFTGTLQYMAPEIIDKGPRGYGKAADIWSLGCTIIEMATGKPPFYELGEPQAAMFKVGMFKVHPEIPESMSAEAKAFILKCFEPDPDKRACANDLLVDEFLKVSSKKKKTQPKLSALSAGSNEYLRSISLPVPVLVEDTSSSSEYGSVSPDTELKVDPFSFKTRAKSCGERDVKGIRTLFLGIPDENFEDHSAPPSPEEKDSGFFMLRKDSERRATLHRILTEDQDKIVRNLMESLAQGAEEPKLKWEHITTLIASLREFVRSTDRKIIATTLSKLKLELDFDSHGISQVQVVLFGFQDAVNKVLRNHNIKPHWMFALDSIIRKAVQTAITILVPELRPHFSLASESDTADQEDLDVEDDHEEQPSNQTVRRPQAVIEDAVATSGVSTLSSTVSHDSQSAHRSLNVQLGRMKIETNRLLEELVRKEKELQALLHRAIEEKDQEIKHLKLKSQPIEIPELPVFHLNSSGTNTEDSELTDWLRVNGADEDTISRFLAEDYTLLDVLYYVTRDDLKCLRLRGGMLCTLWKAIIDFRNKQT
TruHits interf – interferes with AlphaScreen TruHits signal in ASK1 counter-screen; shares compounds with ASK1 primary; AlphaScreen TruHits beads, signal interference counterscreen; IC50, µM; hit rate 20% among 220;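 active means IC50 of 10 µM or lower in the counterscreen; inactive means IC50 above 10 µM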;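 further: loss of AlphaScreen light from TruHits beads alone with no ASK1 enzyme present; potency of signal reduction so a low IC50 flags an assay artifact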
* = called active by the depositor; i = inactive; . = no result given; ! = not active in a repeat.

SMILES | ULK1 inh | ASK1 primary | others
COc1ccc2c(c1)CC(C(=O)Nc1ccc(-c3cn[nH]c3)cc1OCCO)CO2 (configuration not stated) | 6 | 17
c1ccc(OCCNc2nc(N3CCN(Cc4ccc5c(c4)OCO5)CC3)nc3c2ncn3C2CCCCC2)cc1 | 16 | 39* | TruHits interf=>20
CNC(=O)c1ccccc1Nc1cc(Nc2ccc(N3CCOCC3)cc2C)ncc1C(F)(F)F | 92* | -18
COC(=O)Cc1cccn1C | -4 | .
Cc1cc(NC2CC2)nc(Nc2cccc(N(C)C)c2)n1 | -6 | 19
CN(C)c1ccc(C(=C2C=CC(=[N+](C)C)C=C2)c2ccccc2)cc1 | 9 | .
COc1cc(Nc2nc(Cl)nc3c2ncn3CCN2CCCC2=O)cc(OC)c1OC | 6 | -16
N[C@@H]1CC[C@@H](C(=O)Nc2ccc3cnccc3c2)C1 | 34 | -10
c1cc(-c2n[nH]c(CNCc3ccsc3)n2)ccn1 | -2 | 2
Cc1cnc(NCCCN2CCCC2=O)nc1NCCCN1CCCC1=O | 1 | -2
CCN(CC)c1nc(NCCc2ccc(OC)cc2)nc(N2CCCC2CO)n1 (configuration not stated) | -12 | -1
CCCNC(=O)c1ccnc(N2CCC(N3CCOCC3)CC2)c1 | 10 | -6
Fc1ccc(-c2n[nH]c3ccc(-c4ncn[nH]4)cc23)cc1 | 71* | -69
CCN(CC)C(=O)C1CCCN(c2nc(Nc3ccc(N4CCOCC4)cc3)c3ncn(Cc4ccc(C(F)(F)F)cc4)c3n2)C1 (configuration not stated) | -17 | 56* | TruHits interf=>20
COc1cc2nc(Nc3ccc(N4CCOCC4)cc3)nc(NCc3ccccc3)c2cc1OC | -7 | 41* | TruHits interf=i
Cc1ncn(-c2ccc(Nc3ncc4ccccc4n3)cc2)n1 | 44* | -25
Cc1ncn(-c2ccc(Nc3ncc4cccc(-c5cnn(C)c5)c4n3)cc2)n1 | 25 | -8
OCCNc1nc(Nc2ccccn2)nc2c1ncn2-c1ccccc1 | 15 | 1
Cc1cc(NC2CCN(Cc3ccccc3)CC2)nc(Nc2cccc(N(C)C)c2)n1 | 21 | 50* | TruHits interf=8.6*
O=C(NNC(=O)C1CC12CCC2)C1C2CCCCC21 (configuration not stated) | 5 | .
COc1cc(Nc2ccnc(Nc3cccc(N(C)C)c3)n2)cc(OC)c1OC | 19 | 39* | TruHits interf=6.9*
Cc1n[nH]c(C)c1-c1cc(F)cc(-c2ccnc(Nc3ccc(-n4cnc(N5CCOCC5)n4)cc3)n2)c1 | 13 | 48* | TruHits interf=>19
COc1cc(Nc2ncc(C)c(NCCN3CCOCC3)n2)cc(OC)c1OC | 11 | -25
CNC(=O)c1ccccc1Nc1cc(Nc2ncccn2)ncc1C(F)(F)F | 19 | 10
Cc1cc(NCc2cccc(C(F)(F)F)c2)nc(Nc2ccc(N3CCOCC3)cc2)n1 | -9 | 40*! | TruHits interf=4.6*
SMILES | ULK1 inh | ASK1 primary | others
c1cncc(CNc2nc(NCc3ccc4c(c3)OCO4)nc3c2ncn3-c2ccsc2)c1 | 10 | -19
Cc1occc1C(=O)NNC(=O)CCc1ccccc1 | 6 | .
CC(C)c1ccc(C(=O)NCc2c(-c3ccccc3)nc3n2CCS3)cc1 | -11 | .
NC(=O)c1ccccc1Nc1cc(NC(=O)Cc2ccc(CN3CCOCC3)cc2)ncc1Cl | 42 | 23
CN(C)c1cccc(Nc2nc(Nc3ccccc3)c3[nH]cnc3n2)c1 | 15 | 30
CCCNC(=O)c1ccc(Cl)cc1Cl | 6 | .
S=C(Cl)Oc1ccc2ccccc2c1 | -9 | .
COc1cc2nc(Nc3cccc(N(C)C)c3)nc(NCc3ccccc3)c2cc1OC | -3 | 33
NC(=O)c1cnccc1Nc1ccnc(Nc2ccc(N3CCOCC3)cc2)c1 | 44* | 8
CC(C)n1cnc2c(NC3CC3)nc(NCc3ccc4c(c3)OCO4)nc21 | -2 | -12
COc1cc2nc(Nc3ccncn3)nc(Nc3ccc(N4CCOCC4)cc3)c2cc1OC | -26 | 22
O=C(N/N=C\C=C\c1ccc(Br)cc1)c1ccc2c(c1)OCO2 | 15 | .
CN(C)c1cccc(Nc2nc(Nc3ccc4c(c3)OCO4)c3ncn(Cc4ccc(C(F)(F)F)cc4)c3n2)c1 | 32 | 50* | TruHits interf=>18
FC(F)(F)c1ccc(Cn2cnc3c(NCCN4CCOCC4)nc(N4CCN(Cc5ccc6c(c5)OCO6)CC4)nc32)cc1 | -42 | 6
Nc1nccc(Nc2ccncn2)n1 | 13 | -8
c1ccc(N2CCN(c3nc(Nc4ccc(N5CCOCC5)cc4)c4ncn(-c5ccsc5)c4n3)CC2)nc1 | -3 | 45* | TruHits interf=>20
CCCNC(=O)c1csc(-c2ccc(C(=O)NC3CC3)cc2)n1 | 19 | 7
O=C(/C=C/c1ccccc1)c1cccc(N2C(=O)C=CC2=O)c1 | 55* | .
O=C(NCc1cccnc1)c1csc(-c2ccc(N3CCOCC3)nc2)n1 | 3 | -8
O=C1C(=O)c2ncccc2-c2cccnc21 | 38 | .
CN(C)c1cccc(Nc2cc(C(=O)NCc3cccc(C(F)(F)F)c3)ccn2)c1 | 0 | 17
COc1cccc(OCC(=O)Nc2cc(F)c(-c3cn[nH]c3)cc2OCCCN(C)C)c1 | 8 | -19
CNC(=O)c1ccccc1Nc1cc(NC(=O)Cc2ccc(OC)cc2)ncc1C#N | 18 | -8
Cc1cc(N)nc(N2CCC(N3CCOCC3)CC2)n1 | 49* | 9
Oc1ccc(CCNc2ccnc(-c3csc4ccccc34)n2)cc1 | -41 | 7
SMILES | ULK1 inh | ASK1 primary | others
NC(=O)c1cc(-c2ccc(F)cc2)n[nH]c1=O | -14 | .
O=C(NCCCN1CCCC1=O)c1ccnc(Nc2ccc3ncccc3c2)c1 | 12 | 4
CNC(=O)c1ccccc1Nc1cc(NC(=O)CCc2ccccc2)ncc1C(F)(F)F | 35 | 16
COc1ccccc1OCc1nc2ccc(-c3ccnc(N)n3)cc2[nH]1 | 48* | -1
OC1CCN(c2cccc(-c3ccnc(Nc4ccc(-n5ccnn5)cc4)n3)c2)CC1 | 3 | 3
COc1cc(Nc2nc(-c3ccc(C(N)=O)cc3)nc3c2ncn3Cc2ccc(C(F)(F)F)cc2)cc(OC)c1OC | -35 | 10
Cc1cnc(Nc2ccc3ncccc3c2)nc1NC1CC1 | 71* | 8
O=C1CCCN1CCCNc1nc(Nc2ccc(Oc3ccccc3)cc2)c2[nH]cnc2n1 | -22 | 30
COc1ccc2c(c1)CC(C(=O)Nc1ccc(-c3cn[nH]c3)cc1C(=O)N(C)C)CO2 (configuration not stated) | 6 | -5
Oc1ccc(CCNc2nc(NC3CCN(Cc4ccccc4)CC3)nc3c2ncn3-c2ccccc2)cc1 | -4 | 7
CC(=O)Nc1ccc(Nc2nc(Nc3ccc4ncccc4c3)nc3c2ncn3C(C)C)cc1 | 34 | -8
CC(C)[C@H](O)C(=O)N1CCCN(S(=O)(=O)c2cccc3cnccc23)CC1 | 4 | 12
CC(C)CNC(=O)c1ccc2c(c1)CC(C(=O)Nc1ccc(-c3cn[nH]c3)cc1SCCN1CCCC1)CO2 (configuration not stated) | -1 | -5
CC(C)n1cnc2c(Nc3ccc4c(c3)OCO4)nc(Nc3cccc(N(C)C)c3)nc21 | 16 | 37* | TruHits interf=>20
c1cnc2ccc(Nc3nc(NC4CC4)c4[nH]cnc4n3)cc2c1 | 64* | -39
O=C(NCCN1CCOCC1)c1ccc2nc(Nc3cccnc3)sc2c1 | 1 | -11
CN(C)CCNC(=O)c1ccccc1Nc1ccnc(Nc2ccc(N3CCOCC3)cc2)c1 | 1 | -12
CC(C)n1c(Nc2cccc(N(C)C)c2)nc2c(NC3CCN(Cc4ccccc4)CC3)ncnc21 | 17 | 38* | TruHits interf=>19
CCN(CC)c1nc(Nc2nccc3ccccc23)nc(NC2CCN(Cc3ccccc3)CC2)n1 | -4 | -14
Cc1cnc(NCCCN2CCCC2=O)nc1Nc1ccc(N2CCOCC2)cc1 | 46* | 4
CN1CCN(c2ccc(-c3nc(NCCO)c4ncn(CCN5CCCC5=O)c4n3)cc2)CC1 | 35 | -10
O=c1[nH]cccc1-c1ccc(Nc2nccc(-c3ccc4nc(C5CC5)[nH]c(=O)c4c3)n2)cc1 | 70* | 43* | TruHits interf=>19
